The campaign covered roughly 5,500 compounds. About 2,000 (36%) were called active. Roughly 18% stayed inconclusive and do not appear here. Rule as the data show it: active = normalized growth mostly below about 0.91 (no sharp cut-off); inconclusive = no clear call, values can overlap the other calls; inactive = mostly above about 0.92. The list shows a part of the results.
Test: chemical genetic growth profiling, strain panel (AID 1159580);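 also: tested at 20 µM; growth read once vehicle control cultures reached saturation at 30 °C; 1 = growth at the plate median or of vehicle wells; lower values mean less growth of the strain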
Conditions: growth OD

Measured: normalized growth

O=C1CN(/N=C\c2ccc([N+](=O)[O-])o2)C(=O)N1
inactive: S. cerevisiae deletion strains, locus YJR075W, strain HOC1, stronger effect = lower value 0.986 | S. cerevisiae deletion strains, locus YKL009W, strain mrt4, stronger effect = lower value 0.967 | S. cerevisiae deletion strains, locus YKL068W, stronger effect = lower value 1 | S. cerevisiae deletion strains, locus YKL085W, strain MDH1 (second series), stronger effect = lower value 0.991 | S. cerevisiae deletion strains, locus YKL085W, strain MDH1, stronger effect = lower value 0.991 | S. cerevisiae deletion strains, locus YKL160W, strain elf1, stronger effect = lower value 0.985 | S. cerevisiae deletion strains, locus YKL190W, strain CNB1, stronger effect = lower value 0.996 | S. cerevisiae deletion strains, locus YKR001C, strain vps1, stronger effect = lower value 0.965 | S. cerevisiae deletion strains, locus YKR026C, strain gcn3, stronger effect = lower value 0.979 | S. cerevisiae deletion strains, locus YKR091W, strain srl3, stronger effect = lower value 0.979 | S. cerevisiae deletion strains, locus YLL001W, strain dnm1, stronger effect = lower value 1 | S. cerevisiae deletion strains, locus YLL026W, stronger effect = lower value 0.992 | S. cerevisiae deletion strains, locus YLL041C, strain sdh2, stronger effect = lower value 0.978 | S. cerevisiae deletion strains, locus YLR027C, strain aat2, stronger effect = lower value 0.975 | S. cerevisiae deletion strains, locus YLR039C, strain RIC1, stronger effect = lower value 0.983 | S. cerevisiae deletion strains, locus YLR058C, strain SHM2, stronger effect = lower value 1.01 | S. cerevisiae deletion strains, locus YLR102C, strain apc9, stronger effect = lower value 0.993 | S. cerevisiae deletion strains, locus YLR113W, strain HOG1, stronger effect = lower value 0.968 | S. cerevisiae deletion strains, locus YLR221C, strain rsa3, stronger effect = lower value 0.976 | S. cerevisiae deletion strains, locus YLR258W, strain gsy2, stronger effect = lower value 0.975 | S. cerevisiae deletion strains, locus YLR262C, strain YPT6 (second series), stronger effect = lower value 0.976 | S. cerevisiae deletion strains, locus YLR262C, strain YPT6, stronger effect = lower value 1.04 | S. cerevisiae deletion strains, locus YLR268W, strain sec22, stronger effect = lower value 0.996 | S. cerevisiae deletion strains, locus YLR320W, strain mms22, stronger effect = lower value 0.935 | S. cerevisiae deletion strains, locus YLR330W, strain CHS5, stronger effect = lower value 1 | S. cerevisiae deletion strains, locus YLR342W, strain FKS1 (second series), stronger effect = lower value 0.983 | S. cerevisiae deletion strains, locus YLR342W, strain FKS1, stronger effect = lower value 0.979 | S. cerevisiae deletion strains, locus YLR357W, strain rsc2, stronger effect = lower value 0.954 | S. cerevisiae deletion strains, locus YLR370C, strain arc18, stronger effect = lower value 0.985 | S. cerevisiae deletion strains, locus YLR371W, strain rom2, stronger effect = lower value 1.01 | S. cerevisiae deletion strains, locus YLR384C, strain iki3, stronger effect = lower value 0.986 | S. cerevisiae deletion strains, locus YLR418C, strain cdc73, stronger effect = lower value 0.885 | S. cerevisiae deletion strains, locus YML016C, strain PPZ1, stronger effect = lower value 0.998 | S. cerevisiae deletion strains, locus YML032C, strain rad52, stronger effect = lower value 0.929 | S. cerevisiae deletion strains, locus YML120C, strain ndi1, stronger effect = lower value 0.982 | S. cerevisiae deletion strains, locus YML124C, strain tub3, stronger effect = lower value 0.991 | S. cerevisiae deletion strains, locus YMR078C, strain ctf18, stronger effect = lower value 0.989 | S. cerevisiae deletion strains, locus YMR125W, strain sto1, stronger effect = lower value 0.943 | S. cerevisiae deletion strains, locus YMR129W, stronger effect = lower value 0.965 | S. cerevisiae deletion strains, locus YMR205C, strain PFK2, stronger effect = lower value 0.993 | S. cerevisiae deletion strains, locus YMR223W, strain ubp8, stronger effect = lower value 0.949 | S. cerevisiae deletion strains, locus YMR231W, strain pep5, stronger effect = lower value 0.985 | S. cerevisiae deletion strains, locus YMR263W, strain SAP30, stronger effect = lower value 0.977 | S. cerevisiae deletion strains, locus YMR307W, strain GAS1, stronger effect = lower value 0.973 | S. cerevisiae deletion strains, locus YNL067W, strain RPL9B, stronger effect = lower value 0.982 | S. cerevisiae deletion strains, locus YNL071W, strain lat1, stronger effect = lower value 0.959 | S. cerevisiae deletion strains, locus YNL128W, strain TEP1, stronger effect = lower value 0.974 | S. cerevisiae deletion strains, locus YNL153C, strain GIM3, stronger effect = lower value 0.966 | S. cerevisiae deletion strains, locus YNL183C, strain NPR1, stronger effect = lower value 0.879 | S. cerevisiae deletion strains, locus YNL209W, strain ssb2, stronger effect = lower value 0.975 | S. cerevisiae deletion strains, locus YNL233W, strain BNI4, stronger effect = lower value 0.995 | S. cerevisiae deletion strains, locus YNL248C, strain rpa49, stronger effect = lower value 0.923 | S. cerevisiae deletion strains, locus YNL271C, strain bni1, stronger effect = lower value 0.998 | S. cerevisiae deletion strains, locus YNL298W, strain CLA4, stronger effect = lower value 0.991 | S. cerevisiae deletion strains, locus YNL307C, strain MCK1, stronger effect = lower value 0.952 | S. cerevisiae deletion strains, locus YNL322C, strain KRE1 (second series), stronger effect = lower value 0.98 | S. cerevisiae deletion strains, locus YNL322C, strain KRE1, stronger effect = lower value 1.01 | S. cerevisiae deletion strains, locus YNR049C, strain mso1, stronger effect = lower value 0.984 | S. cerevisiae deletion strains, locus YNR052C, strain pop2, stronger effect = lower value 0.998 | S. cerevisiae deletion strains, locus YOL006C, strain TOP1, stronger effect = lower value 1.03 | S. cerevisiae deletion strains, locus YOL012C, strain htz1 0.88 | S. cerevisiae deletion strains, locus YOL147C, strain pex11, stronger effect = lower value 0.999 | S. cerevisiae deletion strains, locus YOR001W, strain rrp6, stronger effect = lower value 0.977 | S. cerevisiae deletion strains, locus YOR061W, strain CKA2, stronger effect = lower value 0.998 | S. cerevisiae deletion strains, locus YOR069W, strain VPS5, stronger effect = lower value 0.999 | S. cerevisiae deletion strains, locus YOR070C, strain gyp1, stronger effect = lower value 0.98 | S. cerevisiae deletion strains, locus YOR080W, strain dia2, stronger effect = lower value 0.983 | S. cerevisiae deletion strains, locus YOR083W, strain WHI5, stronger effect = lower value 1 | S. cerevisiae deletion strains, locus YOR106W, strain vam3, stronger effect = lower value 0.969 | S. cerevisiae deletion strains, locus YOR136W, strain idh2, stronger effect = lower value 0.983 | S. cerevisiae deletion strains, locus YOR144C, strain elg1, stronger effect = lower value 1.02 | S. cerevisiae deletion strains, locus YOR184W, strain ser1, stronger effect = lower value 0.932 | S. cerevisiae deletion strains, locus YOR231W, strain MKK1, stronger effect = lower value 0.889 | S. cerevisiae deletion strains, locus YOR265W, strain rbl2, stronger effect = lower value 0.979 | S. cerevisiae deletion strains, locus YOR270C, strain vph1, stronger effect = lower value 0.874 | S. cerevisiae deletion strains, locus YOR290C, strain snf2, stronger effect = lower value 0.961 | S. cerevisiae deletion strains, locus YOR316C, strain cot1, stronger effect = lower value 0.999 | S. cerevisiae deletion strains, locus YPL051W, strain arl3, stronger effect = lower value 0.979 | S. cerevisiae deletion strains, locus YPL055C, strain LGE1, stronger effect = lower value 0.97 | S. cerevisiae deletion strains, locus YPL078C, strain atp4, stronger effect = lower value 0.956 | S. cerevisiae deletion strains, locus YPL106C, strain sse1, stronger effect = lower value 0.964 | S. cerevisiae deletion strains, locus YPL240C, strain hsp82, stronger effect = lower value 0.974 | S. cerevisiae deletion strains, locus YPL241C, strain CIN2, stronger effect = lower value 0.996 | S. cerevisiae deletion strains, locus YPL256C, strain CLN2, stronger effect = lower value 0.956 | S. cerevisiae deletion strains, locus YPR119W, strain clb2, stronger effect = lower value 1 | S. cerevisiae deletion strains, locus YPR141C, strain kar3, stronger effect = lower value 1.01 | S. cerevisiae deletion strains, locus YPR163C, strain tif3, stronger effect = lower value 1 | S. cerevisiae deletion strains, locus YPR167C, strain met16, stronger effect = lower value 1 | S. cerevisiae deletion strains, strain wtn01, stronger effect = lower value 0.99 | S. cerevisiae strains, strain wild type, stronger effect = lower value 0.997
active: S. cerevisiae deletion strains, locus YMR058W, strain fet3, stronger effect = lower value 0.898 | S. cerevisiae deletion strains, locus YNL250W, strain rad50, stronger effect = lower value 0.877

From PubChem BioAssay AID1159580 (chemical genetic matrix, 2015)
